High-throughput results deposited in PubChem BioAssay by several laboratories.
An excerpt weighted towards active compounds, which were near 4.1% of everything screened.
KLF5 inh: inhibitors of KLF5 expression | inhibition, % at 5 µM | DLD-1 KLF5 promoter-luciferase reporter, luminescence | 290,000 compounds, 0.23% hits | AID 1700;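 active = inhibition above a per-plate limit of that plate's mean compound inhibition plus 3 SD, cut at about 60% in these data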;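 note: higher means less KLF5 promoter-driven luciferase light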
aSyn 5UTR inh: MLPCN primary screen, SNCA 5' untranslated region; alpha-synuclein 5'UTR reporter, inhibitor activity; 300,000 compounds, 0.82% hits; inhibition, % (tested at 7.5 µM); in the data active = inhibition above about 60%;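 note: H4 neuroglioblastoma cells stably carrying SNCA 5'UTR luciferase fusion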
Gli-Sufu antag: Gli-Sufu pathway antagonism | 340,000 compounds, 0.74% hits | inhibition, % at 5 µM | Sufu-KO-LIGHT fibroblasts, Gli luciferase reporter luminescence;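 active = inhibition above about 55%, limit read from the data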
Jurkat NFkB inh: inhibitors of the PMA/ionomycin-induced NF-kB reporter in Jurkat cells; PMA/ionomycin-induced NF-kB luciferase reporter, luminescence; inhibition, % at 4 µM; 330,000 compounds, 0.53% hits; AID 435003; in the data active = inhibition above about 50%
Mdm2-MdmX inh: disrupts the human Mdm2-MdmX interaction. inhibition, % at 8 µM. SaOS-2 split-luciferase Mdm2/MdmX complementation, luminescence. AID 485346. O15151+Q00987. 330,000 compounds, 3% hits;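 active = inhibition of at least 50% at 8 µM in the primary screen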
Target sequence (O15151 whole entry, looked up): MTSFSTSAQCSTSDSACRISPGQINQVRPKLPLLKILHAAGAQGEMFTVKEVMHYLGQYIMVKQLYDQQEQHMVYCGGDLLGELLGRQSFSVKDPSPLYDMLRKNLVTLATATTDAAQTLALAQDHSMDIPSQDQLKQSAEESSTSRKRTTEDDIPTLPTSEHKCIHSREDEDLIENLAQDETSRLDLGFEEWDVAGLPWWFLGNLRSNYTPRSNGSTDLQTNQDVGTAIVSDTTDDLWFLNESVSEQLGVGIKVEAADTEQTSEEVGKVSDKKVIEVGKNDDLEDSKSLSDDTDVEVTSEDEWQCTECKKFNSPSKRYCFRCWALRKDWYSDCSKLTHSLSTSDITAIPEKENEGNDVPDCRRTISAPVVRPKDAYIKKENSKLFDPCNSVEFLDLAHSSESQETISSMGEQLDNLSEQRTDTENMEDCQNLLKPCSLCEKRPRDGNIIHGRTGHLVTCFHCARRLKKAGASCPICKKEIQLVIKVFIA
Target sequence (Q00987 whole entry, looked up): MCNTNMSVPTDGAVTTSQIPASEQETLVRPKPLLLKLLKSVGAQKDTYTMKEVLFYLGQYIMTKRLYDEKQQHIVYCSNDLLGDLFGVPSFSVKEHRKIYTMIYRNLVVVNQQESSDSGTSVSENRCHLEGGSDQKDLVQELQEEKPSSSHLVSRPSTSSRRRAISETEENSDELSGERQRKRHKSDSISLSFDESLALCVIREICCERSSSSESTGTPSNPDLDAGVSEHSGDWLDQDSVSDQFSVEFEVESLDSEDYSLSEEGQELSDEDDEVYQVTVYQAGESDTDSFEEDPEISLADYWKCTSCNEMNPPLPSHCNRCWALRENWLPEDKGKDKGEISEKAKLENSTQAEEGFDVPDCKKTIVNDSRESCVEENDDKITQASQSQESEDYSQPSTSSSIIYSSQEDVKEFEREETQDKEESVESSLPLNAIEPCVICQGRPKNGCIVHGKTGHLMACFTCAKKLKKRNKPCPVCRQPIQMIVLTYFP
697 NFkB inh: lowers PMA/ionomycin-induced NF-kB signal in 697 B cells; 697 B-cell NF-kB luciferase reporter, 16 h; inhibition, % at 4 µM; 330,000 compounds, 0.33% hits; in the data active = inhibition above about 35%
Mdm2-MdmX conf: confirmation of human Mdm2/MdmX interaction inhibitors | shares compounds with Mdm2-MdmX inh | Mdm2-MdmX binding, luminescent assay | inhibition, % at 8 µM | 10,000 compounds, 55% hits; in the data active = inhibition above about 40%
Full FLuc ctr: counter-screen for Mdm2/MdmX inhibitors: full-length luciferase | shares compounds with Mdm2-MdmX inh | SaOS-2 full-length luciferase counterscreen, luminescence | inhibition, % at 8 µM | 6,200 compounds, 77% hits;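 active = mean inhibition at 8 µM reaching about 37%, which flags the compound as non-specific, limit read from the data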;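 note: p53-null SaOS-2 cells with luciferase driven by a doxycycline-inducible promoter; compound on cells about two nights before reading with doxycycline added after day one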
Numbers stand for hits; 0 = inactive; - = not tested or not shown.

SMILES | KLF5 inh | aSyn 5UTR inh | Gli-Sufu antag | Jurkat NFkB inh | Mdm2-MdmX inh | 697 NFkB inh | Mdm2-MdmX conf | Full FLuc ctr
COc1cccc(CN(C)C(=O)C(CCSC)NS(=O)(=O)c2ccc3c(c2)OCCO3)c1OC (centres undefined) | - | 0 | 0 | 0 | 67 | 0 | 56 | 72
Fc1ccc(/C=C2\CCCC3=C2Nc2ncnn2C3c2ccc(F)cc2)cc1 (centres undefined) | 0 | 0 | 0 | 0 | 99 | 0 | 47 | 0
COCCNCc1cc(C)n(-c2cc(S(=O)(=O)N3CCOCC3)ccc2N2CCCC2)c1C | - | - | 0 | - | - | - | - | -
CCC(ONc1ccccc1C(F)(F)F)(C(=O)NN(C)C)c1ccccc1 (centres undefined) | - | - | 0 | 0 | 0 | 0 | - | -
Cc1cc(C)cc(N=c2c([N+](=O)[O-])nn(-c3ccc4c(c3)OCCO4)n2O)c1 | 0 | 0 | 0 | 0 | 70 | 0 | 65 | 45
CCOc1ccc(C(=O)Nc2ccc3nc(N4CCN(CC)CC4)cc(C)c3c2)cc1 | 0 | 67 | 0 | 0 | 55 | 0 | 0 | 60
CCc1nc2oc3ccccc3c(=O)c2c(=O)n1-c1ccc(C)cc1 | 0 | 0 | 0 | 0 | 0 | 0 | - | -
Clc1ccccc1-c1ccc(/C=N/Nc2nncc(-c3ccccc3)n2)o1 | 0 | 0 | 0 | 0 | 0 | 0 | - | -
CCOc1cc(C2NC(=O)NC(c3ccccc3)=C2C(=O)c2ccccc2)c(Br)cc1OCC(=O)O (centres undefined) | 0 | 0 | 0 | 0 | 0 | 0 | - | -
Cc1cc(C)c(S(=O)(=O)N2CCN(C(=O)C(C)Cn3cncn3)CC2)c(C)c1 (centres undefined) | 0 | 0 | 0 | 0 | 0 | 0 | - | -
COc1ccc2nc(NC(=O)CSc3nnc(C)s3)sc2c1 | 0 | 0 | 0 | 0 | 80 | 0 | 0 | -
C[C@@H]1CC2OC(=O)[C@@]3(C)C(=O)CC[C@@](C)(C23)[C@@]1(O)CCc1ccoc1 (some centres undefined) | 0 | 0 | 0 | 0 | 0 | 0 | - | -
CN1CCc2c(sc(NC(=O)c3ccc([N+](=O)[O-])o3)c2C(N)=O)C1 | 0 | 86 | 0 | 0 | 94 | 0 | 89 | 55
Cc1ccc(C)c(C2NC(=O)c3ccccc3N2)c1 (centres undefined) | 0 | 0 | 0 | 0 | 50 | 0 | 53 | 55
COc1cccc(-c2nn(-c3ccc(C)cc3)cc2C(=O)N2CCc3cc(OC)c(OC)cc3C2)c1 | - | 0 | 0 | 0 | 58.0 | 0 | 67.2 | 85.6
Cc1ccc(S(=O)(=O)N2CCN(CC(=O)Nc3ccccc3C(=O)NC3CC3)CC2)cc1 | - | - | 0 | 0 | 0 | 0 | - | -
C/C(=N\N=C(N)N)c1ccc(Cl)cc1Cl | 0 | 0 | 0 | 0 | 0 | 0 | - | -
Cc1cc[n+](CC(=O)c2ccc3c(c2)OCCO3)cc1 | 0 | 0 | 0 | 0 | 0 | 0 | - | -
CCOC(=O)CNC(=O)CSc1nc(-c2ccc(OC)cc2)ns1 | 0 | 0 | 0 | 0 | 0 | 0 | - | -
COc1ccc(NC(=O)c2ccc3c(c2)NC(=O)CS3)cc1S(=O)(=O)Nc1ccc(Br)cc1 | 0 | 0 | 0 | 0 | 69 | 0 | 77 | 44
CS(=O)(=O)N1CCC(C(=O)Nc2ccc(C(F)(F)F)cc2)CC1 | 0 | 0 | 0 | 0 | 0 | 0 | - | -
CNc1nc(-c2cccs2)cc(C(F)(F)F)c1C#N | 0 | 0 | 0 | 0 | 0 | 0 | - | -
CCOc1ccc2nc(N3CCCC(C(=O)NCCCN4CC(C)CC(C)C4)C3)sc2c1 (centres undefined) | 0 | 0 | 0 | 0 | 53 | 0 | 0 | -
COc1ccc2cc3cc(C(=O)NCCN4CCc5ccccc5C4)sc3nc2c1 | 0 | 0 | 0 | 0 | 0 | 0 | - | -
C=CCN1c2ccccc2[C@]23C[C@@H](C(=O)OC)N(C(=O)c4ccc(Br)cc4)C2=NC(C(=O)OC)=C(C(=O)OC)[C@H]13 | - | 0 | 0 | 0 | 96 | 0 | 68 | 53
SMILES | KLF5 inh | aSyn 5UTR inh | Gli-Sufu antag | Jurkat NFkB inh | Mdm2-MdmX inh | 697 NFkB inh | Mdm2-MdmX conf | Full FLuc ctr
Cc1ccc(-c2ccc(SCC(=O)N3CCc4ccccc43)nn2)cc1 | 0 | 0 | - | 0 | 0 | 0 | - | -
Nc1nc(N)nc(-c2cc([N+](=O)[O-])ccc2O)n1 | - | - | 0 | 0 | 77 | 0 | 63 | 82
Clc1ccc(-n2nnnc2-c2cnc3ccc(Cl)cc3c2-c2ccccc2)cc1 | 0 | 0 | 0 | 0 | 61 | 0 | 0 | -
CCOC(=O)N1CCN(S(=O)(=O)c2ccc(C(=O)Nc3sc4c(c3C(=O)OC)CCN(C)C4)cc2)CC1 | 0 | 0 | 0 | 0 | 100 | 0 | 0 | -
COc1ccc(NS(=O)(=O)c2cc(NC(=O)/C=C/c3cccs3)ccc2N2CCOCC2)cc1 | 0 | 0 | 0 | 0 | 53.1 | 0 | 0 | -
CCCCCCCCCC[N+](C)(C)CC/C=C1/c2ccccc2Sc2ccc(Cl)cc21 | 0 | 0 | 0 | 0 | 82.8 | 0 | 76.5 | 0
CC1(C)CC[C@]2(C(=O)O)CC[C@]3(C)C(=CC[C@@H]4[C@@]5(C)CC[C@H](O[C@@H]6O[C@H](C(=O)O)[C@@H](O)[C@H](O[C@@H]7OC[C@H](O)[C@H](O)[C@H]7O)[C@H]6O)C(C)(C)[C@@H]5CC[C@]43C)[C@@H]2C1 | - | - | 0 | 0 | 79 | 0 | 0 | 44
Nc1nc(-c2cc(O)ccc2[N+](=O)[O-])cc(-c2ccccc2)c1[N+](=O)[O-] | 0 | 0 | 0 | 0 | 65 | 0 | 57 | 54
Cc1cc(N2CCN(Cc3nc(-c4ccc(Cl)cc4)oc3C)CC2)cc(C)n1 | 0 | 0 | 0 | 0 | 64 | 0 | 0 | 68
CC(C)(C)C(C(=O)n1cccc1C#N)c1ccccc1 (centres undefined) | - | - | 0 | 0 | 0 | 0 | - | -
COc1ccccc1CNS(=O)(=O)CCNCc1ccco1 | - | - | 0 | - | - | - | - | -
COc1ccc2cc(C(=O)N/N=C/c3sc4ccccc4c3O)ccc2c1 | 0 | 0 | 0 | 0 | 89 | 0 | 89 | 0
Cc1nc(Nc2ccccc2)c2oc3ccc(Cl)cc3c2n1 | 0 | 0 | 0 | 0 | 0 | 0 | - | -
C#CCOc1ccc(/C=C2\SC(=S)N(Cc3cccnc3)C2=O)cc1 | 0 | 0 | 0 | 0 | 60.3 | 0 | 70.5 | 55.4
COc1ccc2cc1Oc1ccc(cc1)C[C@H]1c3cc(c(OC)cc3CCN1C)Oc1c(OC)c(OC)cc3c1[C@@H](C2)N(C)CC3 | - | - | 0 | 0 | 100 | 0 | 90 | 60
Cc1ccccc1NC(=O)c1ccccc1NC(=O)c1ccccc1F | 0 | 0 | 0 | - | - | - | - | -
O=C(COC(=O)CNC(=O)c1ccc(Cl)cc1)Nc1cccc(S(=O)(=O)N2CCCC2)c1 | 0 | 0 | 0 | 0 | 0 | 0 | - | -
COc1ccc(-c2nnn(Cc3ccccc3F)n2)cc1 | 0 | 0 | 0 | 0 | 0 | 0 | - | -
CC(=O)c1nn(-c2cccc(Br)c2)cc1C(=O)c1ccc(Br)cc1 | 0 | 0 | 0 | 0 | 56 | 0 | 0 | -
CCOC(=O)c1c(-c2ccccc2)oc2ccc(O)c(CN(C)C)c12 | 0 | 0 | 0 | 0 | 55 | 0 | 0 | -
Cc1ccc2c(c1)c1ccc3c(c1n2C)C(=O)C=CC3=O | 0 | - | 0 | 0 | 86 | 0 | 71 | 57
